# In PubChem BioAssay (NCI):
# About 79,000 compounds went through this panel and 15% of them were active in at least one assay; those are over-represented in the sample as a whole. The source made the active and inactive calls. No stated cut-off is given here; in the data, active means growth inhibition above about 70%; inactive means the rest.
# Experiment: NCI Yeast Anticancer Drug Screen. Data for the mgt1 strain (AID 153)
# Conditions: S. cerevisiae mgt1 mutant growth inhibition, stronger effect = higher value
# Procedure: Growth inhibition of yeast strains with defined genetic alterations is measured as a screen for potential anti-cancer activity. Selected strains with alterations in DNA damage repair or cell cycle control were exposed to compounds and growth inhibition was measured relative to vehicle treated controls. The strain used in this assay is mgt1
Compound,growth inhibition (at 1.2 µM),growth inhibition (at 3.7 µM),growth inhibition (at 11.0 µM),growth inhibition (at 33.0 µM),growth inhibition (at 100.0 µM)
CSC(=S)Nc1cccc(C)n1,-52% (inactive),-29% (inactive),-11% (inactive),16% (inactive),59% (inactive)
Nc1nc(-c2cccnc2)cc(-c2cc(-c3cccnc3)nc(N)n2)n1,2% (inactive),2% (inactive),2% (inactive),-1% (inactive),3% (inactive)
CCC(C)COC(=O)c1ccc(N=Cc2ccc(C=Nc3ccc(C(=O)OCC(C)CC)cc3)cc2)cc1 (stereo not given),1% (inactive),1% (inactive),-4% (inactive),-6% (inactive),6% (inactive)
O=C1NC(=O)C2C3C=CC(C3)C12 (stereo not given),-1% (inactive),23% (inactive),89% (active),96% (active),97% (active)
CN1Cc2ccccc2/C=C\c2ccccc21,0% (inactive),-3% (inactive),-1% (inactive),7% (inactive),22% (inactive)
CCCCCCCCCC/C=C\C(=O)O,-36% (inactive),-10% (inactive),-22% (inactive),-9% (inactive),98% (active)
CCOP(=O)(OCC)C(Cc1ccccc1)N=C(c1ccccc1)c1ccccc1 (stereo not given),16% (inactive),-6% (inactive),10% (inactive),86% (active),98% (active)
O=C(NCCCNCCCNC(=O)c1cc(-c2ccccc2)nc2ccccc12)c1cc(-c2ccccc2)nc2ccccc12,-2% (inactive),-1% (inactive),-3% (inactive),20% (inactive),61% (inactive)
